UGM FP inh: M. tuberculosis UGM enzyme inhibitors, primary screen, biochemical, fluorescence polarization, single point; 320,000 compounds, 0.06% hits; UDP-galactopyranose mutase (Mycobacterium tuberculosis (strain ATCC 25618 / H37Rv)), …; AID 504406, 2011; inhibition, % at 10 µM; purified UGM, fluorescence polarization probe displacement; in the data active means inhibition above about 10%, passing the limit was not always enough
Target sequence (P9WIQ1 whole entry, looked up): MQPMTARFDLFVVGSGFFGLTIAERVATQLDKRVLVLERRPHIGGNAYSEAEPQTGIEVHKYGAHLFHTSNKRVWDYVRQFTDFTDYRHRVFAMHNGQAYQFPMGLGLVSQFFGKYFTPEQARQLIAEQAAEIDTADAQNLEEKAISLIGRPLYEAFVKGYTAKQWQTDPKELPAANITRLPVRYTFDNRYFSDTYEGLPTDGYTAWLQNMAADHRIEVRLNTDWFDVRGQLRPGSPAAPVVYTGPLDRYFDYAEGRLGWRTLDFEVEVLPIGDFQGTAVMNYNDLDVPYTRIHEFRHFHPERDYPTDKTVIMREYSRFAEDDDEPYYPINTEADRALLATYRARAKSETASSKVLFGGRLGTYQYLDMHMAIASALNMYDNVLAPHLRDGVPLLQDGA
FadD28 FP inh: inhibitors of FadD28 bisubstrate probe binding, primary screen, biochemical, fluorescence polarization, single point; Mycobacterium tuberculosis FadD28 fatty-acid-AMP ligase; inhibition, % at 12.5 µM; 360,000 compounds, 0.22% hits; in the data active means inhibition above about 8.5%, passing the limit was not always enough
Vc quorum ag-1: inducers of Vibrio cholerae quorum light production without autoinducers, primary screen, BH1578 luxS cqsA deficient, single point | 350,000 compounds, 0.16% hits | V. cholerae BH1578 lux reporter, luminescence, 6 h | AID 588436, 2011 | activation, % at 18.7 µM; in the data active means activation mostly above about 9.7%, no sharp cut-off
Mtb bLac sens: beta-lactam sensitization of Mtb H37Rv, H37Rv. M. tuberculosis H37Rv growth with meropenem, percent inhibition. inhibition, % at 25 µM. 330,000 compounds, 0.27% hits. AID 434955, 2010;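 further: growth measured after seven days incubation then overnight dye step; 0% = bacteria only wells and 100% = bacteria with antibiotic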
PrP UTR inh: inhibition of PrP 5' UTR reporter expression; cell-based PrP 5' UTR mRNA reporter, plate reader; inhibition, % (test concentration not listed); 340,000 compounds, 0.35% hits; AID 488862, 2010; in the data active means inhibition above about 52%; further: 0 = median of the neutral control wells
Rv3671c protease: Rv3671c serine protease inhibitors, primary screen, biochemical, fluorescence polarization, M. tuberculosis H37Rv; inhibition, % at 5.96 µM; 320,000 compounds, 0.048% hits; AID 2606, 2010; in the data active means inhibition above about 38%;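 further: extracellular domain of Rv3671c used as enzyme; 0% = enzyme with DMSO and 100% = no enzyme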
Vc quorum ag-2: V. cholerae lux activation without autoinducers – BH1578 luxS cqsA deficient, cherry-pick, plate reader, dose response; V. cholerae BH1578 lux reporter, luminescence, 6 h; activation, % at 50 µM; shares compounds with Vc quorum ag-1; 620 tested, under 10 active
The depositor's hits bear a star. Rows were chosen to be rich in hits. Some 0.76% of all compounds tested hit in one or more screens of this group. Unless noted, how the calls were made is not given here.

For CCOc1ccc(CNC(=O)c2ccco2)cc1 the results were UGM FP inh 0, FadD28 FP inh -1, Vc quorum ag-1 60*, Mtb bLac sens 1, PrP UTR inh -15, Rv3671c protease -1 and Vc quorum ag-2 inactive.
CCOc1ccccc1-c1nc2c(C(C)(C)C)nn(C)c2c(=O)[nH]1 was read as UGM FP inh 1, Mtb bLac sens -8 and Rv3671c protease -8.
Screening COc1ccccc1C1SCCN1S(=O)(=O)c1ccccc1 (stereo not drawn) returned FadD28 FP inh -4 and Vc quorum ag-1 0.
Cc1ccc(C(=O)OCC(=O)NC2CCCC2)cc1C was read as UGM FP inh -1, FadD28 FP inh -3, Vc quorum ag-1 active, Mtb bLac sens 1, PrP UTR inh -24, Rv3671c protease 1 and Vc quorum ag-2 inactive.
`CC1(C(=O)NCc2cccnc2)Cc2c(-c3cccc(C(F)(F)F)c3)ccnc2O1` (stereo not drawn) gave FadD28 FP inh -2 and Vc quorum ag-1 0.
For Clc1cccc(-c2nc(-c3ccccn3)no2)c1 the results were UGM FP inh -2, FadD28 FP inh -3, Vc quorum ag-1 inactive, Mtb bLac sens 32, PrP UTR inh 47 and Rv3671c protease -2.
`CCN(CC(=O)Nc1c(F)cccc1F)C(=O)C1CC(=O)N(c2ccccc2OC)C1` (stereo not drawn) gave UGM FP inh 0, FadD28 FP inh -4, Vc quorum ag-1 12, Mtb bLac sens -7, PrP UTR inh -34, Rv3671c protease -5 and Vc quorum ag-2 0.
`O=C(COC(=O)C1CCC1)Nc1ccc(Oc2ccccc2)cc1` gave UGM FP inh -2, FadD28 FP inh -1, Vc quorum ag-1 2, Mtb bLac sens 87, PrP UTR inh -14, Rv3671c protease 3 and Vc quorum ag-2 0.
For CNCCCOc1cccc(Oc2ccccc2)c1 the results were UGM FP inh -4, FadD28 FP inh -4, Vc quorum ag-1 0, Mtb bLac sens 0, PrP UTR inh -33 and Rv3671c protease -2.
For CCc1ccc(OCCNC(=O)c2ccco2)cc1 the results were UGM FP inh 0, FadD28 FP inh -1, Mtb bLac sens inconclusive, PrP UTR inh -18, Rv3671c protease 3 and Vc quorum ag-2 inactive.
`CCOC(=O)C1=C(C)N=C2SCCC(=O)N2C1c1cc(Br)ccc1OC` (stereo not drawn) gave UGM FP inh 0, FadD28 FP inh -2, Vc quorum ag-1 12, Mtb bLac sens -5, PrP UTR inh -8, Rv3671c protease 1 and Vc quorum ag-2 0.
`O=C(NCCOc1ccc(Cl)cc1)c1ccco1` gave UGM FP inh 0, FadD28 FP inh -2, Vc quorum ag-1 425*, Mtb bLac sens 3, PrP UTR inh -19, Rv3671c protease 0 and Vc quorum ag-2 40.
`CC1CN(C(=O)Nc2cccc(Cl)c2)C2(CCCCCC2)O1` (stereo not drawn) gave UGM FP inh 3, FadD28 FP inh 0, Vc quorum ag-1 inactive, Mtb bLac sens -1, PrP UTR inh -18 and Rv3671c protease -1.
`Cc1ccc(OCCNC(=O)c2ccco2)cc1C` gave UGM FP inh -4, FadD28 FP inh -4, Vc quorum ag-1 active, Mtb bLac sens 1, PrP UTR inh -60, Rv3671c protease 10 and Vc quorum ag-2 500.
CC(C)n1nnnc1SCC(=O)c1ccc2c(c1)OCCO2 was read as UGM FP inh 4, FadD28 FP inh 1, Vc quorum ag-1 active, Mtb bLac sens 9, PrP UTR inh -69, Rv3671c protease -8 and Vc quorum ag-2 inactive.
`Cc1nn(C(=O)c2nn(C)cc2Cl)c(C)c1Br` gave UGM FP inh 1, FadD28 FP inh -3, Vc quorum ag-1 0, Mtb bLac sens 0, PrP UTR inh -12 and Rv3671c protease -4.
Screening C=CCn1c(CCC(=O)O)ccc1-c1ccccc1 returned UGM FP inh 1, FadD28 FP inh 1, Vc quorum ag-1 inactive, Mtb bLac sens 4, PrP UTR inh -13 and Rv3671c protease -8.
